# Source: PubChem BioAssay (Tox21)
# “And” between values parts separate entries of the source, which are not always exact repeats. Equal entries are not always repeated. Records with an inconclusive call do not appear. A call without a number means that no potency is given here. The source holds several records for some structures; these can differ, active in one and inactive in another. The source made the active and inactive calls. Unless noted, calls follow the shape of the full dose curve.
# Legend:
# [1] = qHTS assay to identify small molecule agonists of the vitamin D receptor (VDR) signaling pathway - cell viability counter screen (AID 743224; active = well fitted curve in the direction sought with a large enough effect in the repeat runs; an effect the other way counts as inactive or inconclusive; also: nearly all actives have a fitted effect of over 50% in size; also: potency is read from the fitted curve at half-maximal effect)
# Summary of the method: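 Cells: VDR-bla, 2,000/well, settled 4 h. Treatment: compounds in DMSO, 16 h, 37C/5% CO2. Readout: CellTiter-Glo luminescence after 30 min RT.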
# [2] = qHTS assay to identify small molecule antagonists of the vitamin D receptor (VDR) signaling pathway - cell viability counter screen (AID 743225; active = well fitted curve in the direction sought with a large enough effect in the repeat runs; an effect the other way counts as inactive or inconclusive; also: nearly all actives have a fitted effect of over 50% in size)
# Summary of the method: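 HEK293T VDR-bla; cpd + 1a,25-(OH)2D3 3 nM final, 16 h 37C/5% CO2; B/G FRET substrate 2 h RT; then CellTiter-Glo 30 min RT, luminescence.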
# [3] = qHTS assay to identify small molecule agonists of the NFkB signaling pathway - cell viability counter screen (AID 1159515); also: nearly all actives have a fitted effect of over 55% in size; also: potency is read from the fitted curve at half-maximal effect
# Summary of the method: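 Cells are seeded (2,000 NFkB-bla ME-180 per well), rested overnight, and dosed with DMSO-dissolved compounds for 5 hr at 37 C. Viability is then read by CellTiter-Glo luminescence after 30 min at room temperature.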
# [4] = qHTS assay to identify small molecule agonists of the endoplasmic reticulum stress response signaling pathway (AID 1159516; active = well fitted activation curve with a large enough effect in the signal ratio in the repeat runs, not every such curve was filed as active; the % refers to the signal ratio)
# Summary of the method: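 Cells are seeded at 1,500 per well and incubated overnight. Compounds in DMSO are added for 5 hr at 37 C, then beta-lactamase FRET substrate for 2 hr at room temperature, and fluorescence at 460 and 530 nm is measured.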
# [5] = qHTS assay to identify small molecule agonists of the endoplasmic reticulum stress response signaling pathway - cell viability counter screen (AID 1159517);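 also: HeLa cells carrying an ER stress response element beta-lactamase reporter; series mostly up to about 61 µM; nearly all actives have a fitted effect of over 50% in size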
# Summary of the method: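 ESRE-bla HeLa cells (1,500/well) were plated overnight at 37 C and exposed to compounds for 5 hr. After the 2 hr beta-lactamase substrate read, CellTiter-Glo went into the same wells, and luminescence was read after 30 min at room temperature.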
# [6] = qHTS assay to identify small molecule antagonists of the retinoid-related orphan receptor gamma (ROR-gamma) signaling pathway - cell viability counter screen (AID 1159520; active = well fitted curve in the direction sought with a large enough effect in the repeat runs; an effect the other way counts as inactive or inconclusive; also: nearly all actives have a fitted effect of over 50% in size)
# Summary of the method: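 Cytotoxicity was read from cellular ATP (CellTiter-Glo luminescence) after 16 hr at 37 C with 1 uM doxycycline induction. The inducer was added 2 hr after compound transfer to Tet-on ROR gamma CHO cells.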
# [7] = target: Nuclear receptor ROR-gamma (Homo sapiens) (UniProt P51449); experiment: qHTS assay to identify small molecule antagonists of the retinoid-related orphan receptor gamma (ROR-gamma) signaling pathway (AID 1159521; active = well fitted curve in the direction sought with a large enough effect in the repeat runs; an effect the other way counts as inactive or inconclusive; also: nearly all actives have a fitted effect of over 50% in size; also: potency is read from the fitted curve at half-maximal effect)
# Summary of the method: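 Cells were plated, rested 4 h at 37 C, exposed to compounds for 2 h, then given 1 uM final doxycycline hyclate to induce RORγ expression. After 16 h, ONE-Glo luminescence from the ROR response element reporter was measured.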
# [8] = qHTS assay to identify small molecule agonists of the AP-1 signaling pathway - cell viability counter screen (AID 1159525); also: nearly all actives have a fitted effect of over 55% in size; also: potency is read from the fitted curve at half-maximal effect
# Summary of the method: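 Intracellular ATP by Cell Titer Glo luminescence (30 min, RT) in the same ME-180 AP-1-bla wells after the 5 h compound exposure at 37 °C. Normalised to tetra n-octyl ammonium bromide and DMSO controls.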
# [9] = qHTS assay to identify small molecule agonists of the AP-1 signaling pathway (AID 1159526)
# [10] = target: Retinoic acid receptor RXR-alpha (Homo sapiens) (UniProt P19793); experiment: qHTS assay to identify small molecule agonists of the RXR signaling pathway (AID 1159527); also: nearly all actives have a fitted effect of over 35% in size; also: potency is read from the fitted curve at half-maximal effect
# Sequence of Retinoic acid receptor RXR-alpha (Homo sapiens) (P19793 whole entry, looked up): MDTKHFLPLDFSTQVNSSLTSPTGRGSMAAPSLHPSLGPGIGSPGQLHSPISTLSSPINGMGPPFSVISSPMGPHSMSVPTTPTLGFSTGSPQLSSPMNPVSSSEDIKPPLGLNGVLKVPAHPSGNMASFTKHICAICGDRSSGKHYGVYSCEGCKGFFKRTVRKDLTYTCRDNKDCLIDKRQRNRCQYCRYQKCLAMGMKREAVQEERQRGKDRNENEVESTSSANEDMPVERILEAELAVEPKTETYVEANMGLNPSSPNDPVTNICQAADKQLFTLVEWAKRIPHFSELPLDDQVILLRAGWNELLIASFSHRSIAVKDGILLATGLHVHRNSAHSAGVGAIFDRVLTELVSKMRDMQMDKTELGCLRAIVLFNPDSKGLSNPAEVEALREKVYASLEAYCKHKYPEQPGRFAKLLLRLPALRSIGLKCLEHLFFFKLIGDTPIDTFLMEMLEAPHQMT
# Summary of the method: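 Cells plated at 2,000/well, rested 5 hr at 37 C, pin-dosed with DMSO compound solutions, incubated 16 hr, then loaded with B/G FRET substrate for 2 hr at RT before dual-emission fluorescence reading.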
SMILES,Potency [1],Potency [2],Potency [3],Potency [4],Potency [5],Potency [6],Potency [7],Potency [8],outcome [9],Potency [10]
COc1ccc(C=O)cc1OC,inactive,inactive,inactive,inactive,inactive,inactive,inactive,inactive,inactive,inactive
c1ccc(C2CO2)cc1 (centres undefined),inactive,inactive,inactive,inactive,inactive,inactive,inactive,inactive,inactive,inactive and 17.4 µM (active)
CCCCOCCOC(C)=O,inactive,inactive,inactive,inactive,inactive,inactive,inactive,inactive,inactive,inactive
COP(=S)(OC)Oc1ccc(S(=O)(=O)N(C)C)cc1,inactive,inactive,inactive,inactive,inactive,inactive,inactive,inactive,inactive,inactive
CCCCSP(=O)(SCCCC)SCCCC,inactive,inactive,inactive,inactive,inactive,inactive,inactive,inactive,inactive,inactive
Cc1ccc(N=CN(C)C=Nc2ccc(C)cc2C)c(C)c1,39.1 µM (active) and 38.9 µM (active),inactive,54.9 µM (active) and inactive,inactive,inactive,inactive,48.8 µM (active) and 54.4 µM (active) and inactive,54.9 µM (active) and inactive,inactive,inactive
Cc1cc(Cl)ccc1N=CN(C)C,inactive,inactive,inactive,inactive,inactive,inactive,inactive,inactive,inactive,inactive
CNC(=O)CSP(=S)(OC)OC,inactive,inactive,inactive,inactive,inactive,inactive,inactive,inactive,inactive,inactive
Nc1ccc2ccccc2c1,inactive,inactive,inactive,inactive,inactive,inactive,inactive,inactive,inactive,inactive
O=C1Nc2ccc(Cl)cc2C(c2ccccc2)=NC1O (centres undefined),inactive,inactive,inactive,inactive,inactive,inactive,inactive,inactive,inactive,inactive
O=NN1CCOCC1,inactive,inactive,inactive,inactive,inactive,inactive,inactive,inactive,inactive,inactive
Cc1ccc([N+](=O)[O-])cc1,inactive,inactive,inactive,inactive,inactive,inactive,inactive,inactive,inactive,inactive
N#CC(c1ccccc1)c1ccccc1,inactive,inactive,inactive,inactive,inactive,inactive,inactive,inactive,inactive,inactive
ClC(Cl)(Cl)Br,inactive,inactive,inactive,inactive,inactive,inactive,inactive,inactive,inactive,inactive
CC1(C)Cc2cccc(O)c2O1,inactive,inactive,inactive,inactive,inactive,inactive,inactive,inactive,inactive,inactive
Brc1ccc(Br)cc1,inactive,inactive,inactive,inactive,inactive,inactive,inactive,inactive,inactive,inactive
ClC(Cl)(Cl)c1ccccc1,inactive,inactive,inactive,inactive,inactive,inactive,inactive,inactive,inactive,inactive
Clc1ccc(C(Cl)(Cl)Cl)cc1,inactive,inactive,inactive,inactive,inactive,inactive,inactive,inactive,inactive,inactive
NC(=O)CN1CCCC1=O,inactive,inactive,inactive,inactive,inactive,inactive,inactive,inactive,inactive,inactive
CCC/C=N/O,inactive,inactive,inactive,inactive,inactive,inactive,inactive,inactive,inactive,inactive
Clc1cccc(C(Cl)(Cl)Cl)n1,inactive,inactive,inactive,inactive,inactive,inactive,inactive,inactive,inactive,inactive
O=P(OCCCl)(OCCCl)OCCCl,inactive,inactive,inactive,inactive,inactive,inactive,inactive,inactive,inactive,inactive
C[N+](C)(C)C,inactive,inactive,inactive,inactive,inactive,inactive,inactive,inactive,inactive,inactive

SMILES,Potency [1],Potency [2],Potency [3],Potency [4],Potency [5],Potency [6],Potency [7],Potency [8],outcome [9],Potency [10]
Nc1ncn[nH]1,inactive,inactive,inactive,inactive,inactive,inactive,inactive,inactive,inactive,inactive
C[N+](C)(C)CC(=O)[O-],inactive,inactive,inactive,inactive,inactive,inactive,inactive,inactive,inactive,inactive
C=CC(Cl)CCl (centres undefined),inactive,inactive,inactive,inactive,inactive,inactive,inactive,inactive,inactive,inactive
C=C(C)C#N,inactive,inactive,inactive,inactive,inactive,inactive,inactive,inactive,inactive,inactive
COc1ccc(CO)cc1,inactive,inactive,inactive,inactive,inactive,inactive,inactive,inactive,inactive,inactive
CC(C)(C#N)N=NC(C)(C)C#N,inactive,inactive,inactive,inactive,inactive,inactive,inactive,inactive,inactive,inactive
CC(C)CON=O,inactive,inactive,inactive,inactive,inactive,inactive,inactive,inactive,inactive,inactive
Oc1ccc(Cl)cc1Cl,inactive,inactive,inactive,inactive,inactive,inactive,inactive,inactive,inactive,inactive
Clc1ccccc1-c1nnc(-c2ccccc2Cl)nn1,inactive,inactive,inactive,inactive,inactive,inactive,inactive,inactive,inactive,inactive
O=S(=O)(O)C(F)(F)C(F)(F)C(F)(F)C(F)(F)C(F)(F)C(F)(F)C(F)(F)C(F)(F)F,–,–,inactive,inactive,inactive,inactive,inactive,inactive,inactive,inactive
CC1=C(C(=O)Nc2ccccc2)SCCO1,inactive,inactive,inactive,inactive,inactive,inactive,inactive,inactive,inactive,inactive
CCCCOCC1CO1 (centres undefined),inactive,inactive,inactive,inactive,inactive,inactive,inactive,inactive,inactive,inactive
CNC(=S)S,inactive,inactive,inactive,inactive,inactive,inactive,inactive,inactive,inactive,inactive
CCNCC,inactive,inactive,inactive,inactive,inactive,inactive,inactive,inactive,inactive,inactive
Cn1c(-c2ccccc2)cc(-c2ccccc2)[n+]1C,inactive,inactive,inactive,inactive,inactive,inactive,inactive,inactive,inactive,inactive
N#Cc1cccnc1,inactive,inactive,inactive,inactive,inactive,inactive,inactive,inactive,inactive,inactive
C[C@]12CCC(=O)C=C1CC[C@@H]1[C@@H]2CC[C@@]2(C)[C@H]1CC[C@]2(C)O,inactive,inactive,inactive,inactive,inactive,inactive,15.5 µM (active) and 26.6 µM (active),inactive,inactive,–
Clc1cccc(Cl)c1,inactive,inactive,inactive,inactive,inactive,inactive,30.4 µM (active),inactive,inactive,–
ClCC(Cl)CCl,inactive,inactive,inactive,inactive,inactive,inactive,inactive,inactive,inactive,inactive
O=C(O)CF,inactive,inactive,inactive,inactive,inactive,inactive,inactive,inactive,inactive,inactive
COP(=S)(OC)Oc1ccc(Sc2ccc(OP(=S)(OC)OC)cc2)cc1,inactive,inactive,inactive,inactive,inactive,inactive,inactive,inactive,inactive,inactive
N#Cc1nn(-c2c(Cl)cc(C(F)(F)F)cc2Cl)c(N)c1S(=O)C(F)(F)F (centres undefined),24.7 µM (active) and inactive,–,inactive,inactive,inactive,inactive,7.74 µM (active) and 16.8 µM (active),inactive,inactive,–
